The structures appear in SMILES notation.

The assay is described as follows: A549 cell viability effects, profiling panel, calcein-AM fluorescence, 48 h, basal (AID 1162). Also: test concentration not given here. The settings on record: higher = more signal.
Regarding `COc1ccc(C(=O)Nc2cccc(CN3C(=O)[C@]4(O[C@H](CCn5cc(CCO)nn5)[C@@H]([Si](C)(C)c5ccc(OC)cc5)[C@@H]4C)c4ccccc43)c2)cc1`, the z-score was -3.46.

Consider `COC(=O)c1c2oc(c1C(=O)OC)C(=O)N[C@@H](C(C)C)Cn1cc(nn1)C1(CCCCC1)NC(=O)N[C@H](CO)CC2`, for which the z-score is 1.31.

Regarding `O=C1NC(=O)C2C1C=CC(C(O)c1ccc(-c3ccccc3)s1)N2Nc1ccc(Cl)cc1Cl` (stereo unspecified), the z-score was -1.95.

As to `CCOC(=O)C[C@H]1[C@H](OC(=O)c2ccc(-c3ccccc3)cc2)[C@@H](NC(=O)c2ccccc2)c2cc(OCCCO)ccc2N1C(=O)Cc1ccc(OC)cc1`, the z-score is 0.437.

Take `COC(=O)[C@@]1(Cc2ccc(OC)cc2)[C@H]2c3cc(C(=O)N4CCCC4)n(CCCNc4ncc(C(F)(F)F)cc4Cl)c3C[C@H]2CN1C(=O)c1ccccc1`: the z-score was -1.54.

As to `CC(=CC1CCCCC1)[C@@H](NC(=O)c1cccnc1)c1ccc(-c2ccccc2)cc1`, the z-score was -1.3.

As to `C=CCC(OC(C)=O)[C@@H]1[C@@H](N(Cc2ccc(-c3cccc(C(F)(F)F)c3)o2)C(=O)Cc2ccc(OC)cc2)c2cc(OCCCO)ccc2N1C(=O)c1ccc2ccccc2c1` (stereo partly specified), the z-score was -0.138.

Turning to `CCOC(=O)C1=CC[C@@H](c2ccccc2)N(S(=O)(=O)c2ccc(C)cc2)[C@H]1c1ccc(CC)cc1`, the z-score was -0.516.

Take `O=c1cccc(-c2ccccc2Cl)o1`: the z-score is 0.586.

As for `CCCCC(=C=CC[C@H](O)c1cccc(OCCO)c1)C[C@H](O)c1ccccn1`, the z-score was 1.35.

As to `COc1ccc([Si](C)(C)[C@@H]2[C@@H](CC(=O)N3CCC[C@H]3CO)O[C@]3(C(=O)N(Cc4cccc(I)c4)c4ccccc43)[C@H]2C)cc1`, the z-score is -1.08.

The record behind these values is PubChem BioAssay.
